Experiment [1] is described as follows: Caspase-3/7 induction in HepG2 cells by small molecules, qHTS assay (AID 1346978). Further: nearly all actives have a fitted effect of over 15% in size. Further: potency means the concentration at half of the fitted maximal effect. In short, it runs like this: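 Wild-type HepG2 cells, 2,000/well, settled 5 hr at 37 C and 5% CO2, then compound-treated for 17 hr; caspase-3/7 activity read by luminescent Caspase-Glo 3/7 after 30 min at room temperature.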
(In general: qHTS replaces the single test concentration by a dilution series.)

The nature of experiment [2]: Caspase-3/7 induction in CHO-K1 cells by small molecules, qHTS cell viability counter screen (AID 1346979). Further: nearly all actives have a fitted effect of over 35% in size. Further: potency means the concentration at half of the fitted maximal effect. In short, it runs like this: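 To flag cytotoxic compounds, treated CHO-K1 wild-type cells were given CellTiter-Fluor at 16hr and read fluorescently after 1hr at 37C; the caspase-3/7 luminescence was measured in these same wells.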
Experiment [3] can be described thus: Caspase-3/7 induction in CHO-K1 cells by small molecules, qHTS assay (AID 1346980). Further: nearly all actives have a fitted effect of over 15% in size. In short, it runs like this: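 Wild-type CHO-K1 cells exposed to compounds for 17hr at 37 C, 5% CO2. Caspase-3/7 activity then measured by Caspase-Glo 3/7 luminescence after 30min at room temperature.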
Experiment [4] in a line: Caspase-3/7 induction in HepG2 cells by small molecules, qHTS cell viability counter screen (AID 1346981). Further: nearly all actives have a fitted effect of over 30% in size. Further: potency means the concentration at half of the fitted maximal effect. On activity change, negative = cytotoxicity: series mostly up to about 92 µM. In short, it runs like this: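 Treatment of HepG2 cells with DMSO-delivered compounds ran 16 hr at 37 C following a 5-hr pre-incubation of 2,000 cells/well. CellTiter-Fluor fluorescence, read after 1 hr, served as the viability measure in a qHTS format.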
Experiment [5] concerns the target Cytochrome P450 2C19 (Homo sapiens) (UniProt P33261). Kind of experiment: Cytochrome P450 Family 2 Subfamily C Member 19 (CYP2C19) small molecule antagonists: luciferase reporter qHTS assay (AID 1671197). Further: nearly all actives have a fitted effect of over 65% in size. Further: potency means the concentration at half of the fitted maximal effect. On activity change, negative = inhibition: series mostly up to about 120 µM. In short, it runs like this:
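CYP2C19 P450-Glo, 1536-well qHTS. Cpd + enzyme/proluciferin substrate 10 min RT; + NADPH regen, 37C 1 h; stop with luciferin detection reagent, 20 min RT, luminescence (RLU). Pos ctrl ketoconazole.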
(Reporter assays use an easily measured gene product as a stand-in for the process of interest.)

The target in experiment [6] is Cytochrome P450 2C9 (Homo sapiens) (UniProt P11712). In words: Cytochrome P450 Family 2 Subfamily C Member 9 (CYP2C9) small molecule antagonists: luciferase reporter qHTS assay (AID 1671198). Further: nearly all actives have a fitted effect of over 50% in size. Further: potency means the concentration at half of the fitted maximal effect. On activity change, negative = inhibition: series mostly up to about 120 µM. In a few lines: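 P450-Glo proluciferin substrate with CYP2C9 enzyme; 10 min RT preincubation, then NADPH regeneration 1 h at 37C; luciferin detection reagent 20 min RT, luminescence in relative luminescence units.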

The target of experiment [7] is Voltage-gated inwardly rectifying potassium channel KCNH2 (Homo sapiens) (UniProt Q12809). In words: Human Ether-a-go-go-Related Gene (hERG) channel small molecule antagonists: fluorescence cell-based qHTS assay (AID 1671200). Further: nearly all actives have a fitted effect of over 50% in size. Further: potency means the concentration at half of the fitted maximal effect.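 On activity change, negative = inhibition: hERG-expressing U2OS cells given a thallium stimulus after FluxOR II dye loading; series mostly up to about 77 µM.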 In short, it runs like this:
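Measured: Tl+ flux via fluorescence (480/540 nm) in hERG-expressing U2OS cells after 1 h dye loading at room temperature.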
(In general: The hERG channel carries a current that helps repolarise heart muscle cells.)

Experiment [8] addresses Cytochrome P450 3A4 (Homo sapiens) (UniProt P08684). In words: Cytochrome P450 Family 3 Subfamily A Member 4 (CYP3A4) small molecule antagonists: luciferase reporter qHTS assay (AID 1671201). Further: series mostly up to about 120 µM; nearly all actives have a fitted effect of over 50% in size. In short, it runs like this:
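Setup: enzyme-substrate mix, compound pin transfer, 10 min RT. Reaction: NADPH regeneration solution, 1 h RT. Readout: detection reagent stops turnover, luminescence measured after 20 min, expressed in relative luminescence units.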

For experiment [9], the target named is Nuclear receptor subfamily 1 group I member 2 (Homo sapiens) (UniProt O75469). In words: Human pregnane X receptor (PXR) small molecule agonists, qHTS assay (AID 1346982). Further: nearly all actives have a fitted effect of over 35% in size. Further: potency means the concentration at half of the fitted maximal effect. In short, it runs like this: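 Stable HepG2 line reporting PXR-mediated CYP3A4 expression via luciferase. Treatment: 24 hr with compounds in DMSO at 37 C. Detection: ONE-Glo luminescence.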

Experiment [10] deals with Nuclear receptor subfamily 1 group I member 2 (Rattus norvegicus) (UniProt Q9R1A7). In words: Rat pregnane X receptor (rPXR) activation by small molecules, qHTS assay (AID 1346983). Further: nearly all actives have a fitted effect of over 20% in size. The conditions noted are these: rPXR luciferase reporter cells, One-Glo luminescence, 24 h; max activation: active compounds read high. In a few lines:
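Cell-based rPXR activation assay: rPXR cells, 2,000 per well, rested 5hr at 37 C, then exposed to compounds in DMSO for 24 hr at 37 C. Luciferase activity read by One-Glo luminescence after 30 min at room temperature.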

Experiment [11] concerns the target Nuclear receptor subfamily 1 group I member 2 (Homo sapiens) (UniProt O75469). In words: CYP3A4 induction through human pregnane X receptor (PXR) by small molecules, qHTS assay (AID 1346984). Further: nearly all actives have a fitted effect of over 40% in size. In a few lines: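 After 24 h at 37C with compound, DPX-2 cells (HepG2, co-transfected PXR response element and CYP3A4 promoter-luciferase) got 3uM final P450-Glo Luciferin-IPA for 3 h; One-Glo luminescence followed.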

For experiment [12] the target is unchanged. In words: Human pregnane X receptor (PXR) activation by small molecules, qHTS assay (AID 1346985). Further: nearly all actives have a fitted effect of over 40% in size. In short, it runs like this: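 DPX-2 cells (HepG2 co-transfected with a PXR response element and a CYP3A4-promoter luciferase construct) were seeded at 2,000 per well, rested 5 hr at 37C, then exposed to DMSO-dissolved compounds for 24 hr. Activation was read as luciferase luminescence.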

For experiment [13], the target named is Cytochrome P450 1A2 (Homo sapiens) (UniProt P05177). Kind of experiment: Cytochrome P450 Family 1 Subfamily A Member 2 (CYP1A2) small molecule antagonists: luciferase reporter qHTS assay (AID 1671199). Further: nearly all actives have a fitted effect of over 50% in size. Further: potency means the concentration at half of the fitted maximal effect. On activity change, negative = inhibition: series mostly up to about 120 µM. In short, it runs like this:
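Read-out is luminescence from luciferin detection reagent (20 min) proportional to CYP1A2 activity; compounds in DMSO preincubated 10 min with enzyme and proluciferin substrate, then NADPH regeneration solution, 1 h, room temperature.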

Experiment [14] addresses Cytochrome P450 2D6 (Homo sapiens) (UniProt P10635). In words: Cytochrome P450 Family 2 Subfamily D Member 6 (CYP2D6) small molecule antagonists: luciferase reporter qHTS assay (AID 1671196). In short, it runs like this:
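Chemicals tested for interference with CYP2D6 activity; proluciferin substrate, NADPH regeneration, 1 h at room temperature, luminescent detection.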

“And” between values parts separate entries of the source, which are not always exact repeats. Identical values can stand only once. Unmarked numbers belong to inactive results. Records with an inconclusive call do not appear. The source made the active and inactive calls. The call rests on the fitted dose curve; in most records, active means well fitted curve in the direction sought with a large enough effect in the repeat runs; inconclusive means weak or mixed curves; inactive means no such curve, though single readings can be large; an effect the other way counts as inactive or inconclusive.
On the % scale 0 is the no-effect control and ±100 the full control effect.

Cytochrome P450 2D6 (Homo sapiens), sequence (P10635 whole entry, looked up): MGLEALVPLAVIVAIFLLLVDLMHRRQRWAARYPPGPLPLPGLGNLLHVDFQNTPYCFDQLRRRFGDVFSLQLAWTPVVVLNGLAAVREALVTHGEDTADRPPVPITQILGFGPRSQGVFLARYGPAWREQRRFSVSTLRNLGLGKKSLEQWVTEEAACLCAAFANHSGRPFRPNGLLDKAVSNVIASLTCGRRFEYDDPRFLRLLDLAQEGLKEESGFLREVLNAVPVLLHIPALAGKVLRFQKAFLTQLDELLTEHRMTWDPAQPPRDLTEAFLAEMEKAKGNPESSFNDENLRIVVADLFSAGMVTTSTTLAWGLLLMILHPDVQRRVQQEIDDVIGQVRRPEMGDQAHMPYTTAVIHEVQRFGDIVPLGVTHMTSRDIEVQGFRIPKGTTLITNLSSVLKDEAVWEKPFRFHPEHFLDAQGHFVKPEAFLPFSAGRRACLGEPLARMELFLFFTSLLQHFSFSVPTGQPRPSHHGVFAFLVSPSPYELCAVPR
Cytochrome P450 1A2 (Homo sapiens), sequence (P05177 whole entry, looked up): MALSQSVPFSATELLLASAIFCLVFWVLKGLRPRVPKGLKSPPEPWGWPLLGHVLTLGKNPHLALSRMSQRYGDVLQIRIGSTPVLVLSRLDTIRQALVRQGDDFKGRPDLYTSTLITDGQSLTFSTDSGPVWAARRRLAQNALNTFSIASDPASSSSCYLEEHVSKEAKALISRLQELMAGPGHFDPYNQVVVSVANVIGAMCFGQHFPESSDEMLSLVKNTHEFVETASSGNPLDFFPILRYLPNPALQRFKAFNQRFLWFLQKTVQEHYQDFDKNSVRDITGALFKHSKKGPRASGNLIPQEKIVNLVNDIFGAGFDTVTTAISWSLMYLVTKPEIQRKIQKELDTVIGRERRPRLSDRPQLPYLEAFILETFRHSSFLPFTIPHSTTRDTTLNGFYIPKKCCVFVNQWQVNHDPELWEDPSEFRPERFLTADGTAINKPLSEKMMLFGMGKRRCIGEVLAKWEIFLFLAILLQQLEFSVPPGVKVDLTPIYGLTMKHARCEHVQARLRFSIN
Nuclear receptor subfamily 1 group I member 2 (Homo sapiens), sequence (O75469 whole entry, looked up): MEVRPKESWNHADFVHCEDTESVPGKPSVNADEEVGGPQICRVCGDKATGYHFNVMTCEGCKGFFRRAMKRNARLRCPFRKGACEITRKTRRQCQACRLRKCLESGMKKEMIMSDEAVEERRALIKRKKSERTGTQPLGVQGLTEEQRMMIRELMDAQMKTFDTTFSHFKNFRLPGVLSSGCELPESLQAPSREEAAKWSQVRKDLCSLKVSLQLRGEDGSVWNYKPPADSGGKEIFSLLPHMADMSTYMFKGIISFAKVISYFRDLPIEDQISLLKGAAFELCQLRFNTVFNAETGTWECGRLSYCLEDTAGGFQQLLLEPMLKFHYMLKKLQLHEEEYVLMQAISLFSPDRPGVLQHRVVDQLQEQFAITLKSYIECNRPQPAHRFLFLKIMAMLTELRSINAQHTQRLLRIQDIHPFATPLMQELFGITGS
Cytochrome P450 2C19 (Homo sapiens), sequence (P33261 whole entry, looked up): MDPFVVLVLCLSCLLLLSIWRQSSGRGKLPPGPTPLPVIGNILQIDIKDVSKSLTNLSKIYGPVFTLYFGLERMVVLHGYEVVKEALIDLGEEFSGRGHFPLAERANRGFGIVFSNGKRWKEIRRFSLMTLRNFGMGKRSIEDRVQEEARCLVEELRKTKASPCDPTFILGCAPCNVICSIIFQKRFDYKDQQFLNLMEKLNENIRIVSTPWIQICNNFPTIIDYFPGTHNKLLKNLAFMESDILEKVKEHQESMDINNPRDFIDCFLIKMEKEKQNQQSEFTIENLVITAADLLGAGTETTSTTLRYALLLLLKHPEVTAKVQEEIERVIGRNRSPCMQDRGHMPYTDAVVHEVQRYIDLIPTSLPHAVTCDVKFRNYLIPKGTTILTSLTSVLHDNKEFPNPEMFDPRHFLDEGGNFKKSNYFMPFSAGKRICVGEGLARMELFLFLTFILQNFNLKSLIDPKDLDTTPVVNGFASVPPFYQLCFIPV
Voltage-gated inwardly rectifying potassium channel KCNH2 (Homo sapiens), sequence (Q12809 whole entry, looked up): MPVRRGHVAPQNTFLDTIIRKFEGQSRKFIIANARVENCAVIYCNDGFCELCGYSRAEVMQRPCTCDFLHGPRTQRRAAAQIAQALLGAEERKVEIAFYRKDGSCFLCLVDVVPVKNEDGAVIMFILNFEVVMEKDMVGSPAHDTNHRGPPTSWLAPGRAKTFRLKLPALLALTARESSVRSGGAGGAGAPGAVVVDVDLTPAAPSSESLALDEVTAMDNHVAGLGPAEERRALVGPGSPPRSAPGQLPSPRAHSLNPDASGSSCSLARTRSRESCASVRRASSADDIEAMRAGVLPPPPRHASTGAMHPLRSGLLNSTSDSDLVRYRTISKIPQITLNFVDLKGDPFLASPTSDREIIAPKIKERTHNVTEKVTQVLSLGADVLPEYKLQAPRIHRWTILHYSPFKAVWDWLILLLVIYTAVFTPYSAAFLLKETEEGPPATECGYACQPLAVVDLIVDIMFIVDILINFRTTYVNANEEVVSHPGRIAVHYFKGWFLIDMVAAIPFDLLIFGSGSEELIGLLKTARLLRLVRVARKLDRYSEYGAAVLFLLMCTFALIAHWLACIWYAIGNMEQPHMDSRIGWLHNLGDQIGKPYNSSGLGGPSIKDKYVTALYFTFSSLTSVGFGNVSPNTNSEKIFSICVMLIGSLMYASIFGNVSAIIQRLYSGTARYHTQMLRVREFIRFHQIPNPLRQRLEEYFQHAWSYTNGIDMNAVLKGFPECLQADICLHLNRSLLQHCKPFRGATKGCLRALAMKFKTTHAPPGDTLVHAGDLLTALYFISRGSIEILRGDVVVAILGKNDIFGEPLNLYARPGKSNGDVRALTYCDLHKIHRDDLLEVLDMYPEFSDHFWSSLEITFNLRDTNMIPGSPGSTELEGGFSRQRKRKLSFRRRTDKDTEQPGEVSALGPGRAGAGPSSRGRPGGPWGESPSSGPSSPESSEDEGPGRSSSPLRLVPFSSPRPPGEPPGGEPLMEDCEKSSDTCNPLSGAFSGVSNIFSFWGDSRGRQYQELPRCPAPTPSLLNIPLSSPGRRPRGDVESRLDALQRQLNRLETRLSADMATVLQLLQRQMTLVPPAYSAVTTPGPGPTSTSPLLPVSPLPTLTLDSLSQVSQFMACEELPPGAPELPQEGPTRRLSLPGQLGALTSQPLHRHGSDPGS
Cytochrome P450 3A4 (Homo sapiens), sequence (P08684 whole entry, looked up): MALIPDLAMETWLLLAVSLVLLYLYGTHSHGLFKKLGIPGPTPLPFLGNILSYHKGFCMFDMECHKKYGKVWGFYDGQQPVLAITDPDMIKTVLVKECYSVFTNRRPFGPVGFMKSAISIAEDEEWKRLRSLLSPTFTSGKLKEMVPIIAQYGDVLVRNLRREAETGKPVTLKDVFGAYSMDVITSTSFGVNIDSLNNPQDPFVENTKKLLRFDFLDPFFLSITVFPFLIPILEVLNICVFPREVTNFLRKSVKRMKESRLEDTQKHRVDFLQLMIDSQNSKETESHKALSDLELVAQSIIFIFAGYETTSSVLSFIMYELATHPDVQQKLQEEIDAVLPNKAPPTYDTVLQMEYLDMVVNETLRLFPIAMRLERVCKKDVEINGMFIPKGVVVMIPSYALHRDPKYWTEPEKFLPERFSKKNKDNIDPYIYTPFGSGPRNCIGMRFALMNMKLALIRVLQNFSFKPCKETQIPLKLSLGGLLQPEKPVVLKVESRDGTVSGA
Cytochrome P450 2C9 (Homo sapiens), sequence (P11712 whole entry, looked up): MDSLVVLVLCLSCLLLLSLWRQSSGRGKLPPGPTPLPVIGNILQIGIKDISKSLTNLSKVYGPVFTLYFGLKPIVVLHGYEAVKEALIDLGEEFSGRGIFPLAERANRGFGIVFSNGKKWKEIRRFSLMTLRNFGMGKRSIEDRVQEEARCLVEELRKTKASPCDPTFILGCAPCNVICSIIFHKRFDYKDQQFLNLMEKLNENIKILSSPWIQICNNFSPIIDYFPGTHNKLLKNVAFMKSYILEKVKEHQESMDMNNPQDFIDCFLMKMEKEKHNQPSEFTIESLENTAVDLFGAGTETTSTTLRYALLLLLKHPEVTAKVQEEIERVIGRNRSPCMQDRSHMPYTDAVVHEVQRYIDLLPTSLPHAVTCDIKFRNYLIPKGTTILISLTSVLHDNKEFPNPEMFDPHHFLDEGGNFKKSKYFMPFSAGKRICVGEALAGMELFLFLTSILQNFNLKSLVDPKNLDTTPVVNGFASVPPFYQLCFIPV
Nuclear receptor subfamily 1 group I member 2 (Rattus norvegicus), sequence (Q9R1A7 whole entry, looked up): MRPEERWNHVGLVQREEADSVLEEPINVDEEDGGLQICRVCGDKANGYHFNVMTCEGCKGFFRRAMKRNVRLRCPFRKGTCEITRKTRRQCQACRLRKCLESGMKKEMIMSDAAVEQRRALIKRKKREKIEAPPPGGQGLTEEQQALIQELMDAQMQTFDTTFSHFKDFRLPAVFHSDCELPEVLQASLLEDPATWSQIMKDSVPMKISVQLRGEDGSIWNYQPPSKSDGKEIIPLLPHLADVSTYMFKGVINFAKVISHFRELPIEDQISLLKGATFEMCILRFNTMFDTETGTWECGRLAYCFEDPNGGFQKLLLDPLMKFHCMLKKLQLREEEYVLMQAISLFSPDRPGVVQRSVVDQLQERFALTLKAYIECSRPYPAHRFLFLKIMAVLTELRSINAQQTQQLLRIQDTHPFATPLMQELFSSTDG

For `CC(=O)c1ccccc1N`, the Potency result in experiment [1], in [2], in experiment [3], in experiment [4], in experiment [5] and in experiment [6] was “inactive” throughout. For the same molecule, the Potency result in [7] and in experiment [8] was “inactive” in each case.

On to `COCC(=O)O[C@]1(CCN(C)CCCc2nc3ccccc3[nH]2)CCc2cc(F)ccc2[C@@H]1C(C)C`, for which the Potency in experiment [1] was 26.6 µM (active); in [2], 29.8 µM (active); in experiment [4], 29.8 µM (active); in experiment [9] it was 1.68 µM (active). Moreover, in experiment [10], the max activation is -19.6%. Besides, the Potency result in experiment [11], in experiment [12], in experiment [6] and in [13] was “inactive” throughout.

`O=S(=O)(O)c1cc(S(=O)(=O)O)c2ccc3c(S(=O)(=O)O)cc(S(=O)(=O)O)c4ccc1c2c43`: the caspase activation in [1] was 0.784% [at 19 µM]. The results for the activity change, negative = cytotoxicity in experiment [2] and in [4] were 5.57% [at 19 µM] and 6.28% [at 19 µM], respectively. Moreover, in experiment [9], the activation is -3.44% [at 19 µM]. Moreover, the activity change, negative = inhibition in [14] was -11.8% [at 23.6 µM]; in experiment [5], -18.9% [at 23.6 µM]; in experiment [6] it was -1.93% [at 23.6 µM]; in [13] it was -17.6% [at 23.6 µM]; in experiment [7], 2.85% [at 15.8 µM]; in experiment [8], 10.6% [at 23.6 µM].

Turning to `CCCC(=O)OCC(COC(=O)CCC)OC(=O)CCC`, the Potency entry in experiment [1], in experiment [2], in experiment [4], in experiment [9], in experiment [14] and in experiment [7] was “inactive” throughout. The Potency entry in experiment [8] was “inactive”. Further, the Potency in experiment [5] was 20 µM (active); in experiment [6] it was 5.64 µM (active); in experiment [13] it was 28.3 µM (active).

Take `O=C(Nc1ccc(Cl)cc1)Nc1ccc(Cl)c(C(F)(F)F)c1`: the Potency result in [1], in [7] and in experiment [8] was “inactive” each time. In addition, the Potency in experiment [2] was 11.9 µM (active); in experiment [4] it was 29.8 µM (active); in experiment [9], 9.44 µM (active); in experiment [5], 17.4 µM (active); in experiment [6], 13.8 µM (active); in experiment [13], 25.7 µM (active).

Regarding `CC(=O)O[C@@H]1C[C@@H]2CC[C@@]1(C)C2(C)C`, the Potency result in experiment [1], in experiment [2], in experiment [4], in experiment [9], in experiment [14] and in experiment [5] was “inactive” each time. Further, the Potency result in experiment [6], in [7] and in experiment [8] was “inactive” in each case. In [13], the Potency is 39.9 µM (active).

Consider `CSc1ccc2c(c1)N(CCC1CCCCN1C)c1ccccc1S2` (configuration not stated), for which the Potency in experiment [1] was 30.5 µM (active); in experiment [2], 15.3 µM (active) and 29.8 µM (active); in experiment [4] it was 60.9 µM (active) and 29.8 µM (active); in [9], 9.65 µM (active) and 5.96 µM (active); in experiment [5], 17.8 µM (active) and 21.9 µM (active); in [6] it was 70.7 µM (active). Further, in experiment [13], the Potency was 28.1 µM (active) and 15.5 µM (active). Besides, the Potency result in experiment [8] is “inactive”.

For `C=CC(=O)OCC(O)COc1ccccc1` (configuration not stated), the Potency result in experiment [1], in [3], in [9], in experiment [14], in experiment [7] and in experiment [8] was “inactive” throughout. For the same molecule, the results for the Potency in experiment [2], in [5] and in experiment [13] were 61.1 µM (active), 35.6 µM (active) and 35.6 µM (active), respectively.

On to `CCCCCCCC(C)=O`, for which the Potency entry in experiment [1], in experiment [2], in experiment [4], in [9], in experiment [14] and in [5] was “inactive” each time. The Potency entry in [6], in experiment [7] and in experiment [8] was “inactive” in each case. Moreover, the Potency in experiment [13] is 35.6 µM (active).

In the case of `Clc1ccc(C(Cn2ccnc2)OCc2c(Cl)cccc2Cl)c(Cl)c1` (configuration not stated), the Potency entry in [1] and in experiment [3] was “inactive” in each case. Further, the Potency in [2] is 21.1 µM (active); in [7], 7.56 µM (active).

Source of the values: PubChem BioAssay (Tox21).
